In PubChem BioAssay (EPA / NIEHS):
Values joined by “and” are separate entries in the source; they are usually repeats but may differ in a detail not shown here. Equal values may be shown once. Inconclusive results are not listed. Some structures have more than one record in an assay (separate samples or runs), and their calls can disagree. Active and inactive are the calls of the source. How the source made its calls: active means hit-call score of the fitted dose curve at least 0.9, where 1 is the maximum; inconclusive means response in the unintended direction; inactive means score below 0.9.

Assay: TOX21_p53_BLA_p5_viability: Viability Assessment in the Tox21 HCT-116 p53 Agonism Beta-lactamase Assay, Phase 5 (AID 2283600)
Excerpt: TOX21_p53_BLA_p5 is a cell-based, single-readout assay that uses HCT116, a human intestinal cell line, […] in a 1536-well plate.TOX21_p53_BLA_p5_viability is an assay readout measuring cellular ATP content and detected with CellTiter-Glo Luciferase-coupled ATP quantitation.TOX21_p53_BLA_p5_viability used a type of viability reporter where loss-of-signal activity can be used to understand changes in the cell viability. Furthermore, this assay endpoint can be referred to as a secondary readout, because this assay has produced multiple assay endpoints where this one serves a viability function. To generalize the intended target to other relatable targets, this assay endpoint is annotated to the cell cycle intended target family, where the subfamily is cytotoxicity.
Thawing Method: Place 14 mL of pre-warmed thaw medium into a 15 mL of conical tub. Remove the vial of cells to be thawed from liquid nitrogen and thaw rapidly by placing at 37C in a water bath with gentle agitation for 1-2 minutes. Decontaminate the vial by wiping with 70% ethanol before opening in a biological safety cabinet. Transfer the vial contents drop-wise into 14 mL of thaw medium in a sterile 15-mL conical tub. Centrifuge cells at 900 rpm for 4 minutes and resuspend in thaw medium. Transfer contents to the T75 tissue culture flask containing Thaw Medium and place flask in a humidified 37C/5% CO2 incubator. Switch to growth medium at first passage.Propagation Method: Aspirate medium, rinse once in DPBS, add 0.25% Trypsin/EDTA and swirl to coat the cell evenly. Add an equal volume of Growth Medium to inactivate Trypsin after 2-3 minutes incubation at 37C. Centrifuge cells at 900 rpm for 4 minutes and resuspend in growth medium. Cell should be passage or fed at least twice a week.Assay Protocol: Harvest cells from culture in growth medium and resuspend in assay medium. 2.2 Dispense 4000 cells/5 uL/well into 1536-well black/clear bottom plates using a Multidrop dispenser. After the cells were incubated at 37C for 5 hours, 23 nL of compounds dissolved in DMSO were transferred to the assay plate by a PinTool resulting in a 217-fold dilution. Incubate the plates for 16 hours at 37C, 5% CO2. Add 1 uL of 6X LiveBLAzer FRET B/G (CCF4-AM) Substrate Mixture to each well using a BioRAPTR dispenser and incubate the plates at room temperature for 2 hours. Measure fluorescence intensity at 460 and 530 nm emission and 405 nm excitation by an Envision detector. Data is expressed as the ratio of 460nm/530nm emissions. Add 4 uL of Cell-titer Glo to each well using BioRAPTR and incubate the plates at room temperature for […]. For cell viability readout that measures cytotoxicity, 4 ul/well of CellTiter-Glo reagent was added into the assay plates using a Flying Reagent Dispenser. After 30 min incubation at room temperature, the luminescence intensity in the plates was measured using a ViewLux plate reader.

SMILES | outcome | AC50
COCN(COC)c1nc(N(COC)COC)nc(N(COC)COC)n1 | inactive | –
C=CC(=O)OCC(CO)(COCC(COC(=O)C=C)(COC(=O)C=C)COC(=O)C=C)COC(=O)C=C | – | 2.74 µM (active)
CC(O)COc1ccccc1 (stereo not given) | inactive | –
NCCN | inactive | –
O=C1OC2(c3ccccc31)c1cc(I)c(O)c(I)c1Oc1c2cc(I)c(O)c1I | inactive | –
CC(C)(O)C(=O)c1ccccc1 | inactive | –
O=C(CCCN1CCC(O)(c2ccc(Cl)cc2)CC1)c1ccc(F)cc1 | inactive | –
CCOCCOCC | inactive | –
Cc1cc(C(C)(C)C)c(O)c(C(C)(C)C)c1 | inactive | –
CC1=CC(=O)c2ccccc2C1=O | inactive | 37.9 µM (active)
O=C(c1ccccc1)c1ccccc1 | inactive | –
O=C(Nc1ccc(Cl)c(Cl)c1)c1cc(Cl)cc(Cl)c1O | inactive | –
Cc1ccc(C)c(S(=O)(=O)O)c1 | inactive | –
CCCCCCCCCCCC[N+](C)(C)CCCCCCCCCCCC | – | 37 µM (active)
Nc1cc(Cl)c(-c2cc(Cl)c(N)cc2Cl)cc1Cl | – | 71.8 µM (active) and 61.9 µM (active)
Oc1c(Cl)cc(Cl)cc1Sc1cc(Cl)cc(Cl)c1O | inactive | 82 µM (active) and 85.7 µM (active)
Cc1cc(=O)oc2cc(O)ccc12 | inactive | –
CNNCc1ccc(C(=O)NC(C)C)cc1 | inactive | –
CCCCCCCCCC=CCC1CC(=O)OC1=O (stereo not given) | inactive | –

SMILES | outcome | AC50
Oc1c(Cl)ccc(Cl)c1Cl | inactive | –
O=C1OC(=O)c2cc(-c3ccc4c(c3)C(=O)OC4=O)ccc21 | inactive | –
CCCCCC(C)OC(=O)COc1ccc(Cl)c2cccnc12 (stereo not given) | inactive | –
O=c1cc(-c2ccccc2)oc2ccc3ccccc3c12 | inactive | –
OCC1CCC(CO)CC1 (stereo not given) | inactive | –
O=C(Nc1cccc([N+](=O)[O-])c1)c1cc2ccccc2cc1O | inactive | –
O=S(=O)(O)c1ccc2cc(O)ccc2c1 | inactive | –
C[C@]12CC[C@@H]3c4ccc(O)cc4CC[C@H]3[C@@H]1C[C@@H](O)[C@@H]2O | inactive | –
O=C1c2ccccc2C(=O)c2c(O)c(O)cc(O)c21 | inactive | –
NCc1cccc(CN)c1 | inactive | –
CCCCCCc1ccc(N)cc1 | inactive | –
O=C(NO)c1ccccc1 | inactive | –
c1cnc2c(c1)ccc1cccnc12 | inactive | –
CC(C)(C)c1ccc(O)c(O)c1 | inactive | –
CCOC(=O)CN[C@@H](C(=O)N1CC[C@H]1C(=O)NCc1ccc(/C(N)=N/O)cc1)C1CCCCC1 | inactive | –
CCCCc1oc2ccccc2c1C(=O)c1cc(I)c(OCCN(CC)CC)c(I)c1 | inactive | –
CC1=NN(c2ccccc2)C(=O)C1 | inactive | –
CCOC(C)=O | inactive | –
CN(C)CCOC(c1ccccc1)c1ccccc1 | inactive | –
